Screening data deposited in PubChem BioAssay by Broad Institute.
The entries come from a sample that favours hits as a whole.
Tgondii IFNg – blocks Toxoplasma gondii growth in the presence of IFN-gamma | Toxoplasma gondii growth in IFN-gamma-treated host cells; active compounds read low | activity change, negative = inhibition, % (concentration not given with the values) | 3.8% of 69,000 active; in the data active means activity change below about -70%, passing the limit was not always enough;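 further: host cells are HeLa cells infected with Toxoplasma gondii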
The depositor's hits bear a star; ! = not confirmed by another sample.

COc1ccccc1OCc1cc(C(=O)N(C)Cc2cc(C)no2)no1 was read as Tgondii IFNg -9.5.
For Cc1ccc2c(c1C)-n1cccc1C1(CCN(C(=O)c3ccc(F)cc3)CC1)N2 the results were Tgondii IFNg -10.1.
For Cc1nn(Cc2nc(N3CCCC3)nc3c2CCCC3)c(C)c1Cl the results were Tgondii IFNg -12.9.
Cc1ccc2nc(CN(C)Cc3c(C)n(C)n(-c4ccccc4)c3=O)[nH]c2c1 was read as Tgondii IFNg 0.9.
`O=C(Nc1cccc2ccccc12)NC1CCCCC1` gave Tgondii IFNg -93.1*.
Cc1ccc(-c2nc(C(=O)NCCN3CCOCC3)c3n2CCCCC3)cc1 was read as Tgondii IFNg 13.1.
COc1ccc2[nH]cc(C(=O)CCl)c2c1 was read as Tgondii IFNg -26.1.
For COc1ccc(-c2nc(C(=O)Nc3ccc4ncn(C)c4c3)cs2)cc1 the results were Tgondii IFNg -8.5.
Cc1cc(CC(C)CC(C)(C)C)n(O)c(=O)c1 (centres undefined) was read as Tgondii IFNg -68.2.
`CC(C)(C)n1nc(-c2ccc(Cl)cc2)c2c(N)ncnc21` gave Tgondii IFNg -90.4*.
`CCOc1ccc(-c2nc(Cn3nnc(C(=O)Nc4ccccc4)c3C)c(C)o2)cc1` gave Tgondii IFNg -55.5.
`Cc1cc(C)c2c(n1)sc1c3ccccc3c(N)nc12` gave Tgondii IFNg -102.2*.
`COC(=O)[C@@H](NC(=O)c1cnc(N(C)C)nc1C)C1CC1` gave Tgondii IFNg 3.2.
CC(=O)O[C@H]1C(=O)[C@@]2(C)[C@H]([C@H](OC(=O)c3ccccc3)[C@]3(O)C[C@H](OC(=O)[C@H](O)[C@@H](NC(=O)c4ccccc4)c4ccccc4)C(C)=C1C3(C)C)[C@]1(OC(C)=O)CO[C@@H]1C[C@@H]2O was read as Tgondii IFNg -82.4*!.
Screening CCN1c2cc(C)ccc2-n2cccc2C12CCN(C(=O)Nc1ccc(F)cc1F)CC2 returned Tgondii IFNg -21.0.
Screening CC(C)NC(=O)Cn1c(=O)cc(-c2nc(C3CC3)no2)c2ccccc21 returned Tgondii IFNg -31.4.
`CCOC(=O)c1nc(NCc2ccc3c(c2)OCO3)c2ccccc2n1` gave Tgondii IFNg 9.2.
Screening CCCCn1c(=O)cc(O)c2ccccc21 returned Tgondii IFNg -3.4.
CCn1c(=O)c(-c2nc(-c3ccccc3Br)no2)c(O)c2ccccc21 was read as Tgondii IFNg -30.0.
O=C(c1cccnc1-c1cccc(CN2CCOCC2)c1)N1CCCC1 was read as Tgondii IFNg 9.9.
Screening O=S(=O)(c1ccccc1)N1CCCC12CCN(Cc1ccc(O)cc1)CC2 returned Tgondii IFNg -14.5.
For Cc1oc(-c2ccccc2)nc1Cn1nnc(C(=O)Nc2cccc(Cl)c2)c1C the results were Tgondii IFNg 228.6.
CC(=O)Nc1ccc(NC(=O)c2cncc(NS(=O)(=O)c3ccc(Br)cc3)c2)cc1 was read as Tgondii IFNg 39.7.
Screening CCOC(=O)c1noc2nc(C)n(Cc3nc(-c4cccc(C)c4)oc3C)c(=O)c12 returned Tgondii IFNg -8.3.
For Cc1cccnc1CN1CCN(C(=O)c2ccc(CO)o2)CC1 the results were Tgondii IFNg -2.0.
`CCOC(=O)CCCSc1nc(N)c2c(C)c(C)sc2n1` gave Tgondii IFNg -20.6.
`Cc1occc1C(=O)N1CCCn2c(nc(Cn3ccnc3)cc2=O)C1` gave Tgondii IFNg -2.0.
`CC(C)NC(=O)CNC(=O)CN1CCCCCCC1` gave Tgondii IFNg 8.5.
Screening COc1ccc2[nH]c3c(c2c1)CCNC31C(=O)N(CCC(C)C)c2ccccc21 (centres undefined) returned Tgondii IFNg 68.3.
Screening Cc1cccc(-n2cccc2CN2CCOC(CN)C2)c1 (centres undefined) returned Tgondii IFNg 0.4.
Screening CC(=O)[C@H]1CC[C@H]2[C@@H]3CC=C4C[C@@H](O)CC[C@]4(C)[C@H]3CC[C@]12C returned Tgondii IFNg -74.4*.
For COC(=O)c1cnc(Sc2ccc(Cl)cc2)nc1C(F)(F)F the results were Tgondii IFNg -101.2*.
`CC1CCN(c2ncnc3c2cnn3CC(=O)Nc2ccccc2C(F)(F)F)CC1` gave Tgondii IFNg -81.1*.
COc1ncccc1-c1nn(C)c2ccc(C)cc12 was read as Tgondii IFNg 7.3.
`CCn1c(C2CCCN(C(=O)c3cc4c(nc3OC)CCC4)C2)n[nH]c1=O` (centres undefined) gave Tgondii IFNg 8.9.
`CC(C)Cc1nc2ccccc2c(=O)n1NC(=O)c1sc2ccccc2c1Cl` gave Tgondii IFNg -24.7.
For COc1cccc(-n2c(=O)c(C(=O)Nc3ccccc3C)c(O)c3cccnc32)c1 the results were Tgondii IFNg -1.5.
`COc1ccc(C)cc1N1CC(C(=O)N2CCC3(CC2)NC(=O)N(C)C3=O)CC1=O` (centres undefined) gave Tgondii IFNg 17.5.
CNc1cc(C(=O)N[C@@H]2C[C@@H](CO)N(C)C2)ccn1 was read as Tgondii IFNg -0.8.
Screening Clc1ccc(CSc2nc(NCc3ccccc3)c3ccccc3n2)cc1 returned Tgondii IFNg -71.8*.
`COc1ccc(-c2nc(Cn3nnc(-c4nc(-c5cccc(Cl)c5)no4)c3C)c(C)o2)cc1` gave Tgondii IFNg 8.2.
CCCCc1nnc(NC(=O)C2CC(=O)N(CCc3c[nH]c4ccc(C)cc34)C2)s1 (centres undefined) was read as Tgondii IFNg -27.6.
Screening O=C(Cc1nc2ccc(Cl)cc2[nH]1)N(Cc1ccccn1)CC1CCCO1 (centres undefined) returned Tgondii IFNg -9.5.
CO[C@@H]1CN(C)C(=O)c2ccc(NC(=O)c3nc4ccccc4s3)cc2OC[C@@H](C)N(Cc2cccnc2)C[C@@H]1C was read as Tgondii IFNg -112.5*.
`Cc1ccccc1NC(=O)N1C[C@H]2CC[C@@]3(N=C(c4ccccc4)NC3=O)[C@@H]2C1` gave Tgondii IFNg 3.1.
CN1C(=O)CCc2cc(NC(=O)Cc3ccsc3)ccc21 was read as Tgondii IFNg 242.5.
COc1cc(NC(=O)c2cc3ccccc3o2)ccc1NC(=O)c1cccs1 was read as Tgondii IFNg -110.6*.
For Cc1nnc2ccc(NCC(=O)O)nn12 the results were Tgondii IFNg 0.1.
For O=C(Nc1ccc2c(c1)CN(Cc1ccccc1)C2)c1nc2ncccn2n1 the results were Tgondii IFNg -77.5*.
`CCn1c(-c2cc(NC(=O)c3cnccn3)n[nH]2)cc2ccccc21` gave Tgondii IFNg 78.2.
For CN1CCCC2(CCN(Cc3ccccc3OCC(=O)O)C2)C1=O (centres undefined) the results were Tgondii IFNg 28.8.
For O=C(NCCc1c[nH]c2ccccc12)c1ccc(N2CCCC2)c(S(=O)(=O)N2CCCC2)c1 the results were Tgondii IFNg -0.8.
O=c1[nH]nc(-c2ccco2)n1CCc1ccccc1F was read as Tgondii IFNg -3.0.
Screening Cc1cccc(-c2ncc(CN3CCN(C4CCN(C(C)C)CC4)C(CCO)C3)cn2)c1 (centres undefined) returned Tgondii IFNg -46.3.
Screening O=C(c1cc2cccnc2n(Cc2ccc(F)cc2)c1=O)N1CCN(c2ccc(F)cc2)CC1 returned Tgondii IFNg -95.2*.
`Cc1nnc(N2C[C@H]3CCCO[C@H]3[C@H](N3CCCC3=O)C2)s1` gave Tgondii IFNg -0.9.
Screening CCN1CC2(CC1=O)CN(C(=O)N(C)C)CCN(S(=O)(=O)C1CC1)C2 (centres undefined) returned Tgondii IFNg 5.2.
`CCc1nnc(NC(=O)c2ccc(S(=O)(=O)NCC(C)C)cc2)s1` gave Tgondii IFNg -74.8*.
For Cc1cc(C)n(CC(O)Cn2c3ccc(Cl)cc3c3cc(Cl)ccc32)n1 (centres undefined) the results were Tgondii IFNg -35.5.
